The assay can be described thus: Primary qHTS for inhibitors of nuclear receptor binding SET domain protein 2 (NSD2) in an isogenic RCH-ACV NSD2 p.E1099K mutant (9B) (AID 1645876; note: nearly all actives have a fitted effect of over 70% in size). (qHTS replaces the single test concentration by a dilution series.)

The structures appear in SMILES notation. Records with an inconclusive call do not appear. Where a call stands in place of a potency, no number is given. The source made the active and inactive calls. Calls come from the whole dose curve; as a rule, active = well fitted inhibition curve with a large enough effect; inconclusive = small, poorly fitted or top-dose-only effect; inactive = flat fitted curve, though single readings scatter.

For `Nc1ccn(CC(CO)OCP(=O)(O)O)c(=O)n1` (stereo unspecified), the Potency result was “inactive”.

These data come from PubChem BioAssay (NCATS).
